Test [1] is described as follows: Primary qHTS for inhibitors of nuclear receptor binding SET domain protein 2 (NSD2) in an RCH-ACV wild type WT cells (2C) (AID 1645877; also: nearly all actives have a fitted effect of over 70% in size; also: potency is read from the fitted curve at half-maximal effect; as to activity change, negative = cell killing: % is scaled to controls: 0 for no effect and ±100 for the full control effect). (Quantitative high-throughput screening tests each substance at several concentrations.)
For test [2], the target named is Glutathione peroxidase 1 (Homo sapiens) (UniProt P07203). The experiment in a line: Primary qHTS Assay for Inhibitors of Recombinant Selenoprotein Glutathione Peroxidase 1 (GPX1) (AID 1845191). Also: nearly all actives have a fitted effect of over 65% in size. Also: potency is read from the fitted curve at half-maximal effect. As to activity, negative = inhibition: % is scaled to controls: 0 for no effect and ±100 for the full control effect. In a few lines: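 10 nM GPX1 + cpd, 30 min RT; start w/ 1 mM GSH, 0.5 mM cumene hydroperoxide, 0.5 mM NADPH, 100 nM GR, 0.01% BSA; buffer 50 mM Tris-HCl pH 7.5, 2 mM EDTA, 150 mM NaCl; Fl 340/450, 0 & 15 min.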

Test [3] concerns the target Phospholipid hydroperoxide glutathione peroxidase GPX4 (Homo sapiens) (UniProt P36969). In words: Primary qHTS Assay for Inhibitors of Recombinant Selenoprotein Glutathione Peroxidase 4 (GPX4) (AID 1845192). Also: nearly all actives have a fitted effect of over 65% in size. Also: potency is read from the fitted curve at half-maximal effect. In a few lines:
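NADPH consumption, followed by fluorescence at 340/450 nm between 0 and 15 min, reports GPX4 activity via coupled glutathione reductase (100 nM). Enzyme 200 nM was pre-exposed to compound 30 min; 0.5 mM cumene hydroperoxide and 1 mM GSH served as substrates.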

Test [4] concerns the target Luciferin 4-monooxygenase (Photinus pyralis) (UniProt P08659). In words: Primary firefly luciferase (FLuc) qHTS assay for identification of artifact compounds. (AID 1845220). Also: nearly all actives have a fitted effect of over 60% in size. Also: potency is read from the fitted curve at half-maximal effect. Put shortly:
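FLuc 10 nM; luciferin 10 uM; ATP 10 uM; Tris-acetate pH 7.6, Mg-acetate 10 mM; 15 min RT preincubation; 5 min reaction; luminescence.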

Test [5] is described as follows: Primary fluorescence-based thiol-reactive (MSTI) qHTS assay for identification of artifact compounds. (AID 1845221). Also: nearly all actives have a fitted effect of over 65% in size. Also: potency is read from the fitted curve at half-maximal effect.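 As to activity change, negative = thiol reactive: series mostly up to about 54 µM; thiol-reactive compounds lower the probe fluorescence signal.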 Put shortly: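 qHTS titration of compound; 4 uM MSTI, PBS pH 7.4, 2% DMSO; 1 h RT, dark; fluorescence 525/598 nm; normalized to Acetyl-MSTI and MSTI; 4-parameter Hill fit.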
For test [6], the system named is Nanoluciferase (engineered Oplophorus gracilirostris luciferase). In words: Primary Nanoluciferase (NLuc) qHTS assay for identification of artifact compounds. (AID 1845222).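 Also: NLuc secreted into diluted conditioned medium of S16 cells; series mostly up to about 54 µM; 0% = DMSO and -100% = no enzyme.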 In a few lines: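 NLuc from S16 cell medium (1:55) plus test compounds, 15 min, room temperature. Luminescence after Nano-Glo (1:100) addition, 5 min.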
Test [7] can be described thus: Primary redox qHTS assay for identification of artifact compounds. (AID 1845223).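 Also: 0% = DMSO and 100% = reference compound.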 In a few lines:
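Amplex Red (25 uM) and HRP (250 mU/mL) in HBSS, with compounds for 15 min, then 250 uM DTT for 30 min, room temperature, dark. Fluorescence 525/598 nm read; normalized to DMSO and 10 uM DA3003; Hill fit.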

A number with no mark means an inactive call. Inconclusive results are not listed. Calls of active or inactive are those of the source. Calls follow the shape of the dose curve; as a rule, active = well fitted curve in the direction sought with a large enough effect; inconclusive = small, poorly fitted or top-dose-only effect, or another doubt; inactive = no such curve, though single readings can be large; an effect the other way counts as inactive or inconclusive.

Glutathione peroxidase 1 (Homo sapiens), sequence (P07203 whole entry, looked up): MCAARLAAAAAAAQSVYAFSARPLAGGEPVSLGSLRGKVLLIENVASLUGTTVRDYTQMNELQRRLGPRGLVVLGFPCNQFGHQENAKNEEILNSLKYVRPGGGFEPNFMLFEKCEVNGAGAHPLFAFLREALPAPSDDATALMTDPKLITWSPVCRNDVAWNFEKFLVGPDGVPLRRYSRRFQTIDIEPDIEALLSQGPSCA
Phospholipid hydroperoxide glutathione peroxidase GPX4 (Homo sapiens), sequence (P36969 whole entry, looked up): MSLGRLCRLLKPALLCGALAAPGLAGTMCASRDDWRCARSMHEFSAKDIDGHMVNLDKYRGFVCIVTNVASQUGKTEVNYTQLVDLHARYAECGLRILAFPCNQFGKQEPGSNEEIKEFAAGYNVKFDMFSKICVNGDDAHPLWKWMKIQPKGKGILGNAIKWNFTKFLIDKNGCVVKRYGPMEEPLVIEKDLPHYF

Consider `COc1ccc(C(=O)Nc2ncc(-c3ccc(C(=O)O)cc3)s2)cc1`, for which the values for the Potency in test [1] and in test [4] were 1.84 µM (active) and 2.69 µM (active), respectively. Moreover, the Potency result in test [2], in test [3], in test [5], in test [6] and in test [7] was “inactive” throughout.

With `C[C@H](C/C=C/C(C)(C)O)[C@H]1CC[C@@]2(C)[C@@H]3[C@@H](O[C@@H]4O[C@H](CO)[C@@H](O)[C@H](O)[C@H]4O)C=C4C(CC[C@H](O)C4(C)C)[C@]3(C=O)CC[C@]12C` (stereo partly drawn), the Potency entry in test [1], in test [2], in test [3], in test [4], in test [5] and in test [6] was “inactive” throughout. In test [7], the Potency entry was “inactive”.

Take `C=C(C)C(=O)OC1C(OC(C)=O)/C(C=O)=C\CC/C(CO)=C/C2OC(=O)C(=C)C21` (stereo not drawn): the Potency in test [1] was 1.42 µM (active). Moreover, the Potency result in test [2], in test [3], in test [4], in test [5], in test [6] and in test [7] was “inactive” in each case.

In the case of `O=C(Nc1ccccc1)N1CCN(Cc2ccc3ccccc3n2)CC1`, the Potency entry in test [1], in test [2], in test [3], in test [4], in test [5] and in test [6] was “inactive” each time. Also, the Potency entry in test [7] is “inactive”.

For the compound `CCCOC(c1cc2nccc(C(=O)O)c2[nH]1)c1ccccc1Cl` (stereo not drawn), the Potency result in test [1], in test [2], in test [3], in test [4], in test [5] and in test [6] was “inactive” in each case. The Potency entry in test [7] is “inactive”.

Regarding `O=C(CCCCN1CCOCC1)Nc1ccc(-c2cccnc2)cc1`, the Potency entry in test [1], in test [2], in test [3], in test [4], in test [5] and in test [6] was “inactive” throughout. The Potency entry in test [7] is “inactive”.

Take `CCCC1(c2ccccc2)NC(=O)N(CC(=O)N(C)Cc2c(F)cccc2Cl)C1=O` (stereo not drawn): the Potency entry in test [1], in test [2], in test [3], in test [4], in test [5] and in test [6] was “inactive” each time. The Potency result in test [7] was “inactive”.

In the case of `COc1ccc(CN2C(=O)C(=O)c3cc(S(=O)(=O)N4CCC[C@H]4COc4cccnc4)ccc32)cc1`, the Potency result in test [1], in test [4], in test [5], in test [6] and in test [7] was “inactive” in each case. The Potency was 22.7 µM (active) in test [2] and 25.5 µM (active) in test [3].

`COc1cc(C(=O)OC[C@@]2(O)CO[C@@H](O[C@H]3[C@H](Oc4ccc(C(=O)O)cc4OC)O[C@H](CO)[C@@H](O)[C@@H]3O)[C@@H]2O)ccc1O`: the Potency entry in test [1], in test [2], in test [3], in test [4], in test [5] and in test [6] was “inactive” throughout. In test [7], the Potency entry is “inactive”.

Take `COc1cc(O)cc(C)c1C(=O)O[C@@H]1[C@H](O)[C@@H](CO)O[C@H]1n1ccc(=O)[nH]c1=O`: the Potency result in test [1], in test [2], in test [3], in test [4], in test [5] and in test [6] was “inactive” throughout. Moreover, in test [7], the Potency result is “inactive”.

For the compound `CC(=O)N[C@H]1[C@H](O[C@H]2CC[C@@]3(C)C(CC[C@]4(C)C3CC=C3[C@@H]5CC(C)(C)CC[C@]5(C(=O)OC5OCC(O)C(O)C5O)CC[C@]34C)C2(C)C)O[C@H](COC2OC(C)C(O)C(OC3OC(C)C(O)C(O)C3O)C2O)[C@@H](O)[C@@H]1O` (stereo partly drawn), in test [1], the activity change, negative = cell killing is 1.82% [at 9.23 µM]. Also, the Potency result in test [2] and in test [3] was “inactive” throughout. In addition, the outcome in test [4] is “inactive [at 11.6 µM]”. Also, in test [5], the activity change, negative = thiol reactive is 127% [at 11.5 µM]. Also, the activity, negative = inhibition in test [6] was 4.87% [at 11.6 µM]. Besides, the redox activity (% of DA3003) in test [7] is 3.21% [at 11.5 µM].

As to `CC1=C2C3OC(=O)C(C)C3(O)CCC2(C)CCC1O` (stereo not drawn), the Potency entry in test [1], in test [2], in test [3], in test [4], in test [6] and in test [7] was “inactive” throughout. Moreover, the Potency in test [5] was 11.9 µM (active).

Regarding `CCCCCCOc1cc2c(cc1N(C)c1ncc(C(=O)O)cn1)C(C)(C)CCC2(C)C`, the Potency result in test [1], in test [2], in test [3], in test [4], in test [5] and in test [6] was “inactive” each time. Moreover, the Potency result in test [7] is “inactive”.

With `CC(C)C(=O)OC[C@H]1O[C@H](O[C@H]2O[C@H](CO)[C@@H](O)[C@H](O)[C@H]2O)[C@H](O)[C@@H](O)[C@@H]1O`, the Potency result in test [1], in test [2], in test [3], in test [4], in test [5] and in test [6] was “inactive” throughout. In addition, the Potency result in test [7] is “inactive”.

For `CC12CCC3c4ccc(OC5OC(C(=O)O)C(O)C(O)C5O)cc4CCC3C1CCC2O` (stereo not drawn), the Potency entry in test [1], in test [2], in test [3], in test [4], in test [5] and in test [6] was “inactive” each time. The Potency entry in test [7] is “inactive”.

As for `C/C(=C\C=C\C(C)C1CCC2(C)C3CCC4C(C)(C)C(=O)CCC45CC35CCC12C)C(=O)O` (stereo not drawn), the Potency entry in test [1], in test [2], in test [3], in test [4], in test [5] and in test [6] was “inactive” in each case. The Potency result in test [7] was “inactive”.

Regarding `CCCOc1ccc(-c2nc(OC)c3ccccc3n2)cc1`, the Potency result in test [1], in test [2], in test [3], in test [4], in test [5] and in test [6] was “inactive” in each case. The Potency result in test [7] is “inactive”.

With `C=CC(C)(O)C(O)CC1C(C)(O)C(O)C(O)C2C(C)(C)CCCC21C` (stereo not drawn), the Potency entry in test [1], in test [2], in test [3], in test [4], in test [5] and in test [6] was “inactive” in each case. Also, in test [7], the Potency entry was “inactive”.

Consider `C=C1C(O)C(O)C2(CC3C(C)=CCC4C(C)(CO)CCCC34C)OC2C1O` (stereo not drawn), for which the Potency result in test [1], in test [2], in test [3], in test [4], in test [5] and in test [6] was “inactive” in each case. The Potency entry in test [7] was “inactive”.

For the origin of these results see PubChem BioAssay (NCATS).
